About 83,000 compounds went through this panel and 20% of them were active in at least one assay; those are over-represented in the sample as a whole.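 Single-concentration screen, 48 h exposure, 96-well plates. Endpoint: percent growth. Below 10 = active.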 Unmarked numbers belong to inactive results. Active and inactive are the calls of the source.

The test system of this assay is MDA-MB-468 breast. The assay is described as follows: NCI-60 one-dose screen, 48 h (100 = growth as untreated, 0 = no growth, -100 = all killed). The conditions noted are these: 10 µM unless noted.
On to `COc1cc(/C=C2/C=C(c3ccccc3)N(CCc3ccc(S(N)(=O)=O)cc3)C2=O)cc(OC)c1OC`, for which the growth was 94.7%.
As for `Nc1ccc2c(c1)C(=O)c1cc(Cl)c(Cl)cc1-2`, the figure is 89.9%.
As for `C=C1C(=O)O[C@H]2[C@H]1CC/C(COC(=O)OC/C1=C/CC[C@@]3(C)O[C@H]3[C@H]3OC(=O)[C@@H](CN(C)C)[C@@H]3CC1)=C\CC[C@@]1(C)O[C@@H]21`, the figure is -14% (active); as for `COc1cc(C2NC(=O)C(C#N)=C(Nc3cccc(C)c3)S2)ccc1O` (centres undefined), 96.6%; as for `CCOC(=O)C(=CNc1cnc(Nc2ccc(N3CCOCC3)cc2)nc1Oc1ccc(OC)cc1)C(=O)OCC`, 61.5%.
Then `COc1ccc(C[n+]2c3ccccc3n3c4ccc(N)cc4ccc32)c(OC)c1OC`, with -22.5% (active); and `COc1ccc(C(=O)/C=C/c2cccc(Nc3ccnc4cc(Cl)ccc34)c2)cc1`, with -2.59% (active); and `N#CC1=C(N)Oc2c(ccc3ccccc23)C1c1cc2ccccc2n2nnnc12` (centres undefined), with -8.83% (active).
In the case of `O=c1c2ccccc2n2cnc3ccc(Cl)c1c32`, the growth is 79.1%.
As for `COc1ccc(/C=C/c2n[nH]c3ccc(N4CCOC4=O)cc23)cc1`, the figure is -0.999% (active); as for `N=C(N)c1ccc(-c2ccc(-c3ccc(-c4cccs4)s3)s2)cc1F`, 79.5%.
Then `CCN(CC)CCOc1ccc(Cl)c(C)c1`, with 103%; and `COc1ccc(-c2nc3ncccn3c2-c2nnc(-c3ccc(F)cc3)o2)cc1`, with 100%.
As for `CNC(=O)c1cccc(Cn2nc(C)c(NC(=O)c3ccc(COc4ccc(C(F)(F)F)cc4C)cc3)c2C)c1`, the figure is -6.26% (active).

For the origin of these results see PubChem BioAssay (NCI).
